Source: PubChem
Sampled rows, rich in hits. Any-hit rate of the full collection: about 2.6%.
uPA generation – qHTS for Inhibitors of Cell Surface uPA Generation; cell surface uPA generation assay, qHTS; Potency, µM (top dose mostly 38.3 µM), for inactives: top-dose activity change, negative = inhibition, usual class: inhibitors; 330,000 tested, 0.31% active; active = well fitted inhibition curve with a large enough effect; inconclusive = small, poorly fitted or top-dose-only effect; inactive = no such curve, though single readings can be large or run the other way; tested in mouse RAW 264.7 cells; also: potency is read from the fitted curve at half-maximal effect; % is scaled to controls: 0 for no effect and ±100 for the full control effect; nearly all actives have a fitted effect of over 55% in size
Giardia killer – Small Molecules that selectively kill Giardia lamblia: qHTS. Giardia lamblia trophozoite viability. activity change, % at 7.66 µM, hits read low. 340,000 tested, 0.15% active. AID 540267, 2011; in the data active = activity change below about -80%; inconclusive = between about -30% and that limit;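 also: parasites exposed to compound for two days anaerobically before the ATP read; % is scaled to controls: 0 for no effect and ±100 for the full control effect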
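Compounds were tested on trophozoites seeded at 100 cells/well and held 48 hrs at 37 deg C anaerobically. An ATP-based luminescent kit measured the remaining live cells.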
ATXN viability – Viability Counterscreen for Primary qHTS for Inhibitors of ATXN expression. Potency, µM (series often up to 56.7 µM), hits mostly cytotoxic. AID 651635, 2014. 400,000 tested, 0.49% active. S2 cells (HEK-293 line with an ATXN2-luciferase reporter) viability, CellTiter-Fluor protease fluorescence, 24 h; also: potency is read from the fitted curve at half-maximal effect; nearly all actives have a fitted effect of over 40% in size
HepG2 viability – qHTS for Inhibitors of TGF-b: Cytotox Counterscreen; AID 588856, 2011; Potency, µM (doses to about 46.1 µM), for inactives: at the highest dose activity change, negative = cytotoxicity, hits mostly cytotoxic; 410,000 tested, 0.76% active; HepG2 CAGA-GFP viability, ATP luminescence, 18 h; also: potency is read from the fitted curve at half-maximal effect
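HepG2 CAGA-GFP cells (1000/well, DMEM with 1% FBS) received compound, then TGF-beta at 500 pg/mL final, and were incubated 18 hours at 37 degrees C. Viability was read by CellTiter-Glo luminescence. Media-only wells were set as complete cell-killing and DMSO as no toxicity.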
TGFb inhibitor – qHTS for Inhibitors of TGF-b. HepG2 CAGA-GFP TGF-b/SMAD3 reporter, GFP fluorescence, 18 h; TGF-beta stimulated, 500 pg/mL final. Potency, µM (series often up to 46.1 µM), for the others: at the highest dose activity, negative = inhibition, most hits filed as inhibitors. 410,000 tested, 1.2% active; also: potency is read from the fitted curve at half-maximal effect; % is scaled to controls: 0 for no effect and ±100 for the full control effect; nearly all actives have a fitted effect of over 65% in size
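Per well, imaged GFP fluorescence of HEPG2 CAGA-GFP cells gives the signal; cells get compound, then TGF-beta (500 pg/mL final), 18 h at 37 degrees C; %Activity versus -TGF-beta and +DMSO controls.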
ATXN2 expr inh – Primary qHTS for Inhibitors of ATXN expression; Potency, µM (top dose mostly 57 µM), for the others: at the highest dose activity change, negative = inhibition, actives largely listed as inhibitors; HEK-293 ATXN2-luciferase reporter, luminescence, 24 h; 360,000 tested, 0.72% active; AID 1745845, 2022; also: potency is read from the fitted curve at half-maximal effect; % is scaled to controls: 0 for no effect and ±100 for the full control effect; nearly all actives have a fitted effect of over 55% in size
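ATXN2-luciferase reporter cells (luciferase flanked by upstream and downstream ATXN2 gene portions) were treated 24 h at 37 °C with compounds at up to 57 uM. SteadyGlo luminescence gave expression; GF-AFC fluorescence gave viability.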
The depositor's hits bear a star; i = inactive; ? = inconclusive; . = not tested or not shown; ! = not active in a repeat; [ ] = remark or other dose. Unless noted, calls follow the shape of the dose curve; as a rule, active = well fitted curve in the direction sought with a large enough effect; inconclusive = small, poorly fitted or top-dose-only effect, or another doubt; inactive = no such curve, though single readings can be large; an effect the other way counts as inactive or inconclusive.

SMILES | uPA generation | Giardia killer | ATXN viability | HepG2 viability | TGFb inhibitor | ATXN2 expr inh
O=C(NC1=C(Nc2ccc(F)cc2)C(=O)c2ccccc2C1=O)c1ccc(Cl)cc1 | -11.1% | 7.3 | i | 11.2µM* | 11.2µM* | -10.1%
CN(C)CCOc1ccccc1Cc1ccccc1 (tested in a mixture with another compound) | . | . | i | . | . | .
Cc1ccc(-n2[nH]c(C)c(/C=N/n3c(C)nc4ccccc4c3=O)c2=O)cc1 | -28.0% | 7.7 | i | 6.31µM* | 2.5% | -22.9%
COc1ccc(C2/C=C\CN(CC3CC3)C(Cc3ccccc3)C(=O)N2Cc2ccc(F)cc2)cc1 (stereo not given) | . | -0.1 | . | -0.7% | -2.2% | .
CN(C)S(=O)(=O)c1ccc(NC(=O)CN2CCC(Cc3ccccc3)CC2)cc1 | -3.4% | -5.5 | ? | -28.9% | -2.0% | .
CCN1CCCC1CNC(=O)c1cnn(-c2nccc(-c3cc(OC)ccc3OC)n2)c1C (stereo not given) | . | . | i | . | . | .
CC(C)C[C@H](N)c1nnc(S(=O)(=O)Cc2cccc(F)c2)o1 | ? | -6.7 | . | -90.2% | 17.8µM* | ?
CC(C)(C)c1cc(CCC(=O)NCCc2ccccn2)cc(C(C)(C)C)c1O | -1.3% | 0.5 | i | -8.4% | -1.7% | -0.6%
CCCCCn1c(=N)n(CC(O)COc2cccc(C)c2)c2ccccc21 (stereo not given) | . | . | 20µM* | -107.3% | ? | 31.6µM*
COCCn1c(C)cc(/C=C2/SC(=O)N(C(C)C(=O)OC)C2=O)c1C (stereo not given) | 11.2µM* | ? | i | -29.7% | -18.1% | 29.7%
CCOc1ccccc1C(=O)N[C@H](C(=O)OCc1cc(=O)oc2cc(C)ccc12)C(C)C | -81.5% | 31.2 | i | 0.0% | ? | -22.1%
OC1CCN(Cc2ccc3c(c2)CN(Cc2ccc(Oc4ncccn4)cc2)CCO3)CC1 | . | . | i | . | . | .
COc1cc(O)c(C(CCN2CCCC(C)C2)c2ccc3c(c2)OCO3)c(OC)c1 (stereo not given) | 0.2% | 0.5 | ? | -26.0% | ? | -6.9%
CC(C)C/C=C1\CCc2c([nH]c3ccccc23)C1=O | -0.6% | 22.2 | i | -3.3% | 0.9% | 45.8%
Cc1ccc(C(C)C)c(OCC(=O)Nc2cccc(-c3nc4ncccc4o3)c2)c1 | . | . | 20µM* | 6.1% | 0.8% | ?
O=C(NNc1ccccc1F)c1cccs1 | . | 9.2 | . | . | . | .
CCCCCc1ccc(OCCOCCn2c[n+](C)c3ccccc32)c(CCCCC)c1 | ? | 4.6 | 17.8µM* | -113.0% | ? | .
COc1ccc2cc(-c3cc(C(=O)O)c4ccccc4n3)ccc2c1 | -17.0% | -105.1* | i | -57.3% | -3.4% | ?
COc1ccc(OCC(O)CN2CCCCCC2)cc1 (stereo not given) | -0.1% | 21.5 | i | 8.5% | -5.8% | -7.5%
CSc1ccc(/C=C2\C=Cc3ccccc32)cc1 | . | . | . | 1.2% | 4.2% | .
Cc1cnc(-n2ncc(C(=O)NCc3ccncc3)c2C(C)C)nc1-c1ccc(F)cc1 | . | . | i | . | . | .
CC(C)(C)c1ccc(C(=O)Nc2ccc(CC(=O)O)cc2)o1 | . | -19.6 | i | 1.9% | -25.2% | 0.398µM*
Cc1ccc(-c2nnc3ccc(SCC(=O)N4CCCc5ccccc54)nn23)cc1 | -2.6% | -2.9 | 8.91µM* | 2.3% | -17.6% | ?
NC(=O)c1cc([N+](=O)[O-])ccc1NCc1ccc(N)cc1 | 9.7% | 0.8 | i | 6.3% | ? | 3.55µM*
O=C(O)CCSc1nc2ccccc2s1 | 6.3% | 8.1 | i | 9.6% | 10.0% | 10µM*
SMILES | uPA generation | Giardia killer | ATXN viability | HepG2 viability | TGFb inhibitor | ATXN2 expr inh
COc1cccc(CN2c3ccc(Br)cc3C(=O)CS2(=O)=O)c1 | -8.7% | 23.0 | i | 0.7% | 7.94µM* | -1.0%
C[C@@H]1CN([C@H](C)CO)C(=O)Cc2cc(NC(=O)Nc3ccccc3)ccc2O[C@@H]1CN(C)Cc1ccc2c(c1)OCO2 | ? | 19.3 | ? | 17.8µM* | 15.8µM* | ?
CN1CCN(C(c2ccc(Cl)cc2)c2cc(Cl)c3cccnc3c2O)CC1 (stereo not given) | 0.4% | 11.1 | ? | 25.1µM* | ? | ?
CN1c2ccccc2C(C)(C)C12C=Nc1c(ccc3ccccc13)O2 (stereo not given) | -2.8% | 11.0 | i | -28.2% | ? | 38.5%
Cc1cscc1-c1cc2nc(NCCCN(C)C)n(C)c(=O)c2s1 | . | . | i | -11.1% | -7.7% | -17.4%
C=C1C(=O)C23C(O)C1CCC2C12CCCC(C)(COC(C)=O)C1C(O)C3(O)OC2 (stereo not given) | -10.0% | -7.3 | 7.08µM* | 3.16µM* | 2µM* | ?
C/C(=N\Nc1ccc(Cl)cc1)c1ccccn1 | 15.2% | 2.1 | i | 0.0% | -9.2% | 28.1%
Cc1ccc(S(=O)(=O)N2C[C@H]3N(C(=O)OC(C)C)N(C(=O)OC(C)C)C[C@H](OC(=O)NCC4CCCCC4)[C@@]3(O)C2)cc1 | . | . | 31.6µM* | -38.7% | ? | -38.3%
CCOC(=O)c1c(NC(=O)/C=C/C(=O)O)sc(C)c1-c1ccc(C(C)(C)C)cc1 | -14.3% | -8.2 | ? | 12.6µM* | ? | -12.5%[11.3 µM]
Cc1ccnc(NC(c2ccccc2)c2ccc3cccnc3c2O)c1 (stereo not given) | -14.1% | ? | i | -10.3% | ? | ?
CCN1CCN(Cc2ccc(NC(=O)c3ccc(C)c(NC(=O)c4nccnc4N)c3)cc2C(F)(F)F)CC1 | -11.5% | -7.4 | ? | -117.6% | ? | 28.2µM*
CCCC/C=C/[C@H](c1ccccc1)[C@H](CO)Cc1ccc2ccccc2c1 | . | -14.4 | . | -23.5% | -3.1% | .
CCCCCN1C=CC(=C2C(=O)c3ccccc3C2=O)C=C1 | 0.0224µM* | -92.2* | i | -15.0% | -26.8% | .
COc1ccccc1CNC(=O)c1ccc(-c2ccccc2C(F)(F)F)o1 | -8.9% | 22.1 | i | -50.7% | ? | 0.1%
O=C(NCCc1ccncc1)c1cnn(-c2ncc3c(n2)-c2ccccc2CCC3)c1C1CC1 | . | . | i | . | . | .
CC1CN(Cc2cccn2-c2ncccn2)Cc2cc(Cl)ccc2O1 (stereo not given) | . | . | i | . | . | .
CCn1c(C)cc(/C=C2/SC(=O)N(C(C)C(=O)OC)C2=O)c1C (stereo not given) | -8.5% | -16.2 | i | -42.1% | 5.1% | 34.9%
Cc1cc(C)c(OCC(=O)Nc2cccc(-c3nc4ncccc4o3)c2)c(Br)c1 | . | . | i | -2.4% | 15.3% | 12.4%
O=c1c2cc(F)ccc2sn1-c1ccc(F)cc1 | -26.1% | -3.8 | . | -55.6% | 15.8µM* | ?
CC(C)(C)n1ncc2c(=O)n(Cc3cccc(OC(F)F)c3)cnc21 | . | . | . | -37.3% | -25.9% | .
O=C1[C@@H]2Cc3c([nH]c4ccccc34)C(c3ccccc3)N2C(=O)CN1C1CCN(Cc2ccccc2)CC1 (stereo not given in full) | -17.3% | -14.2 | ? | -125.4% | ? | ?
